Calls of active or inactive are those of the source. No rule for the calls is given here.

Chain of L-lactate dehydrogenase (Plasmodium falciparum (isolate CDC / Honduras)) (Q27743 whole entry, looked up): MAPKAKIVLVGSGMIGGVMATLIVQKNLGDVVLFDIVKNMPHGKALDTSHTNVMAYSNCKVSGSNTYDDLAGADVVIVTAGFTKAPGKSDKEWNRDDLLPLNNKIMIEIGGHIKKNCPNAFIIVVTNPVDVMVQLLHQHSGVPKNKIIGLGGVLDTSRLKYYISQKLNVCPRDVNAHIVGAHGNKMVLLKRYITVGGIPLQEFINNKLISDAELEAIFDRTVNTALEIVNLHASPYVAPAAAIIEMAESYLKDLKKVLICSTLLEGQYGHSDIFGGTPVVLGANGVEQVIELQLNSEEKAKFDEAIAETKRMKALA

The assay concerns the target L-lactate dehydrogenase (Plasmodium falciparum (isolate CDC / Honduras)) (UniProt Q27743). Briefly: PfLDH activity inhibition – cell lysate, 3D7 strain, counter-screen for P. falciparum growth inhibition project (AID 2304).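 Also: 0% = vehicle and 100% = reference inhibitor.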 The following applies: P. falciparum 3D7 crude extract, LDH APAD/NBT absorbance; at 2 µM; stronger effect = higher value.
As for `Cc1cc(OCCN2CCCCC2)ccc1NC(=O)c1cccc2c(=O)n(Cc3ccc(Cl)cc3)cnc12`, the inhibition was 0% (inactive).
As to `COc1ccc(CNCc2ccccc2)cc1-c1ccc(S(=O)(=O)NCCN2CCCC2)c(C)c1`, the inhibition was 3% (inactive).
With `COc1cc2ncnc(Nc3ccc(OCc4ccccc4)c(C(F)(F)F)c3)c2cc1OC`, the inhibition is 3% (inactive).
In the case of `c1cc(CNC2Cc3ccccc3C2)cc(-c2cnc(N3CCNCC3)nc2)c1`, the inhibition is -9% (inactive).
Consider `COc1ccc(NC(=O)[C@H](CC(C)C)Nc2cc(C)nc(Nc3ccccc3)n2)cc1`, for which the inhibition is -1% (inactive).
`O=C(Nc1cccc(-c2ccc(NCCCN3CCCC3)nc2)c1)c1ccccc1`: the inhibition is 4% (inactive).
On to `CNC(=S)NN=C(C)c1ccccn1`, for which the inhibition was -4% (inactive).
In the case of `CCN(CC)CCN(Cc1ccc(-c2ccc(C(F)(F)F)cc2)cc1)C(=O)Cn1c(CCc2c(F)cc(F)cc2F)nc(=O)c2ccccc21`, the inhibition is 3% (inactive).
Under `Cc1cc(NCCC(=O)Nc2ccccc2)nc(NCCOc2ccccc2)n1` stands 0% (inactive); under `CCOC(=O)c1[nH]c2ccc(F)cc2c1NC(=O)CN1CCN(c2cccc(C(F)(F)F)c2)CC1`, -2% (inactive).
In the case of `C=CCOc1ccc2ccccc2c1CNCCCCCCNCc1c(OCC=C)ccc2ccccc12` it was 3% (inactive).
Consider `Cc1cc(N2CCOCC2)nc(Nc2ccc(NC(=O)Nc3ccc(F)cc3)cc2)n1`, for which the inhibition was -2% (inactive).
Take `CC(C)CNCc1cccc(-c2cccc(CN(CCN(C)C)C(=O)Nc3ccccc3)c2)c1`: the inhibition was 4% (inactive).
With `CC(C)(C)NCC(O)COc1ccc(Cl)cc1C1=NNC(=O)CC1` (stereo not given), the inhibition was -2% (inactive).
Turning to `Cc1cc(CNCCCCCCNCc2ccc(Cl)cc2)ccc1O`, the inhibition is -2% (inactive).
Consider `CC(=O)Nc1ccc(CNCCc2ccc(NC(=O)c3cc(Cl)cc(Cl)c3)cc2)cc1`, for which the inhibition was -1% (inactive).
Turning to `NS(=O)(=O)c1cccc(-c2ccc3nccc(-c4cccc(S(N)(=O)=O)c4)c3c2)c1`, the inhibition was 4% (inactive).
In the case of `CC(=O)Nc1ccc(C(=O)Nc2cccc(-c3ccc(-c4nc5ccc(C(F)(F)F)cc5[nH]4)s3)c2)cn1` it was 3% (inactive).
As for `COC(=O)c1cccc(CN(CCC(O)(C(F)(F)F)C(F)(F)F)C(=O)CC2CCCC2)c1`, the inhibition is 0% (inactive).
Regarding `Cc1cc(C2CCN(CCCCNC(=O)c3ccc(NC(=O)c4ccc(Cl)cc4)cc3)CC2)c(C)cc1OCc1ccccn1`, the inhibition was 3% (inactive).
For `CC(=O)Nc1ccc(C(=O)Nc2ccc(-c3cccc(-c4nc5ccc(C(F)(F)F)cc5[nH]4)c3)cc2)cn1`, the inhibition was -2% (inactive).
`Cc1cccc2[nH]c(-c3cccc(-c4ccc(NC(=O)Nc5cccc(C#N)c5)cc4)c3)nc12`: the inhibition is 6% (inactive).
Regarding `CN(C)CCN1CCN(CCCN2c3ccccc3Sc3ccc(C(F)(F)F)cc32)CC1`, the inhibition is -2% (inactive).
In the case of `COc1cc(C)nc2ccc(NC(=O)COCC(=O)Nc3ccc4nc(C)cc(OC)c4c3)cc12`, the inhibition is 7% (inactive).
As to `Cc1nnc(N2C(=N)SC(=Cc3ccc(-c4ccc(OC(F)(F)F)cc4)o3)C2=O)s1`, the inhibition is -7% (inactive).
Take `CCCNC(=O)c1cncc(-c2ccc(CNCCCc3ccccc3)cc2)c1`: the inhibition was 0% (inactive).
On to `CC(C)CCN(Cc1cncn1Cc1cccc(C(F)(F)F)c1)C(=O)c1cncc(-c2ccccc2)c1`, for which the inhibition was -3% (inactive).
`COc1ccc(CNCc2ccc(F)cc2)cc1-c1cccc(S(=O)(=O)NCCN2CCCC2)c1`: the inhibition was -3% (inactive).
Regarding `CN(C)c1ccc(-c2csc(C(=O)NC3CCN(Cc4ccc(C(C)(C)C)cc4)C3)c2)cc1` (stereo not given), the inhibition is -1% (inactive).
Under `Cc1ccc(S(=O)Cc2ccc(Cl)cc2)cc1` (stereo not given) stands -2% (inactive); under `CCN(CC)CCNC(=O)c1ccc(NC(=O)c2cc3c(C)nn(-c4ccc(Cl)cc4)c3s2)cc1`, -2% (inactive).
As for `Cc1cccc(CN2CCCN(Cc3ccc(C(=O)Nc4ccc(Cl)cc4)cc3)CC2)c1`, the inhibition is 3% (inactive).
As to `OC(CNCc1ccccc1OCc1ccccc1)c1cccc(C(F)(F)F)c1` (stereo not given), the inhibition was -2% (inactive).
Regarding `CS(=O)(=O)CCNCc1ccc(-c2ccc3c(Nc4ccc(Cl)cc4F)ccnc3c2)o1`, the inhibition is -3% (inactive).
Turning to `CC1(C)N=C(N)N=C(N)N1OCc1nc(N)nc(Nc2ccccc2)n1`, the inhibition was -2% (inactive).
As to `CCCCCCNC(=O)c1nn(CCN2CCC(N3CCCC3)CC2)cc1-c1ccc(Cl)c(Cl)c1`, the inhibition is -2% (inactive).
In the case of `Cc1cccc(-c2nn(-c3ccccc3)c3[nH]c(=O)c(CNC4CCCC4)cc23)c1` it was -2% (inactive); in that of `O=C(NC1CCN(c2ccnc3ccccc23)C1)c1cccc(C(F)(F)F)c1` (stereo not given), 6% (inactive).
Under `CSc1cccc(NC(=O)c2cc3ccccc3oc2=O)c1` stands 4% (inactive); under `Cc1cc(Nc2cc(Cl)cc(Cl)c2)nc(N)n1`, 3% (inactive).

These data come from PubChem BioAssay.
